Results reported in PubChem BioAssay (NCI).
This is part of a sample that, as a whole, favours compounds with a hit. Of some 79,000 tested, about 15% had one in any assay. Values without a mark were called inactive. Activity calls are given as the source filed them. Rule as the data show it: active = growth inhibition above about 70%; inactive = the rest.

assay: NCI Yeast Anticancer Drug Screen. Data for the sgs1 mgt1 strain (AID 161);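 also: 0% = growth of cultures given vehicle only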; conditions: S. cerevisiae sgs1 mgt1 strain, at 50.0 µM, active compounds read high
Summary of the method: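 Genetically altered yeast, compound exposure, growth inhibition relative to vehicle.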

Structure (SMILES)	growth inhibition
S=C(Nc1cc(Cl)cc(Cl)c1)SCc1ccccc1	99.2% (active)
CCCOc1cc(C(=O)OCCN(CC)CC)cc(OCCC)c1OCCC	44.8%
C=C1C(=O)[C@@]23CC[C@H]4[C@@](C)(CCC[C@@]4(C)C(=O)OC)[C@@H]2CC[C@]1(O)C3	94% (active)
CCCSc1ncnc2nc(C)[nH]c12	2.25%
O=C1C=CC(=O)N1CCCCCCN1C(=O)C=CC1=O	98.8% (active)
CCOC(=O)c1[nH]c2c([N+](=O)[O-])cccc2c1[N+](=O)[O-]	94.8% (active)
CSC(=S)/C(=C/Nc1ncccn1)c1ccccc1	79% (active)
N#CNc1nc(N)c(-c2ccc(Cl)cc2)c(C(=O)Nc2ccc(Cl)c(Cl)c2)n1	-8%
COc1ccc2c(c1)c(=O)c1c(NCCN(C)C)ccc3nnn2c31	10.2%
CCC[CH2][Sn]([S][Sn]([CH2]CCC)([c]1ccccc1)[c]1ccccc1)([c]1ccccc1)[c]1ccccc1	99.5% (active)
CCC1=CCC2C(=O)c3cc4ccccc4cc3C(=O)C2C1 (stereo not drawn)	89.6% (active)
Cc1ccccc1NC(=O)C1C(=O)N(c2ccccc2C)C(=O)/C1=N/O (stereo not drawn)	-4.55%
CCCCc1[nH]ccc2c(C)c3nc4ccccc4c3cc12	97.5% (active)
O=C(O)C(Br)C(Br)C(=O)Nc1ccc(Cl)c(Cl)c1 (stereo not drawn)	96.8% (active)
Cc1cc(C)c2c(c1)sc1nncn12	96% (active)
CC(=O)C(C=O)C(C)=O.CC(=O)CC(C)=O.CC(=O)CC(C)=O.[Ru]	50.5%
COc1ccc(NC(=O)CCC(=O)C(C)C(=O)c2ccccc2)cc1 (stereo not drawn)	26.8%
CCCCCCCCCCCCCC(=O)CC(=O)c1c(O)cccc1O	-3.9%
Cc1ccc(NC(=S)SCc2ccco2)cc1Cl	99.7% (active)
Cc1nc(N)nn1C	-3.55%

Structure (SMILES)	growth inhibition
Cc1cccc(O)c(=O)c1	99.5% (active)
O=C1C=CC(=O)N1c1ccc(-c2nc3ccccc3o2)cc1	91.5% (active)
NC1=NC(c2ccccc2)CC(c2cc(Cl)cc(Br)c2O)=N1 (stereo not drawn)	10.7%
CCCCCCCCCCCc1ccn[nH]1	99.3% (active)
CC(=O)Oc1c(-c2ccccc2)cc([N+](=O)[O-])cc1[N+](=O)[O-]	93.6% (active)
COc1cccc2c1C1c3ccccc3Sc3cccc(c31)O2 (stereo not drawn)	19.6%
O=C1CC(O)C=C1Nc1ccc(Cl)cc1 (stereo not drawn)	98.7% (active)
C=CCNC(=S)N/N=C(/c1ccccn1)C(C)C	96.9% (active)
CCCCCCCCCCCCCCCC[N+](C)(C)c1ccccc1	90.4% (active)
O=C(NC(OCc1ccccc1)(C(F)(F)F)C(F)(F)F)OCc1ccccc1	93.7% (active)
Cc1cc2oc3c(ccc(=O)n3C)c(=O)c2c(C)c1Cl	54.8%
COc1cc2c(cc1OC)C(=O)C(C)(c1ccccc1)NC2 (stereo not drawn)	92.4% (active)
CCC(C)NCCNc1cc(OC)cc2cccnc12 (stereo not drawn)	21%
CN(C)CCCN=c1c2ccccc2n(O)c2ccccc12	-32.5%
N#CCc1ccccc1-c1cccc2ccccc12	54.8%
CN=C1NS(=O)(=O)c2ccccc21	3.4%
COc1cc(CSc2ccc(O)cc2)cc(OC)c1OC	84.9% (active)
CN(C)CCCNc1c2ccccc2nc2cccc([N+](=O)[O-])c12	92.8% (active)
CCCCCCCCCCCCCCCc1ncc(C)[nH]1	99.4% (active)

assay: NCI Yeast Anticancer Drug Screen. Data for the cln2 rad14 strain (AID 165);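 also: 0% = growth equal to vehicle treated cultures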; conditions: S. cerevisiae cln2 rad14 strain, at 5.0 µM (retest, dose inferred, filed as 0.5), active compounds read high
Summary of the method: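 The screen exposed genetically defined yeast (cln2 rad14) to test compounds and scored growth inhibition relative to vehicle-treated controls.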

Structure (SMILES)	growth inhibition
S=C(Nc1cc(Cl)cc(Cl)c1)SCc1ccccc1	-9%
CCCOc1cc(C(=O)OCCN(CC)CC)cc(OCCC)c1OCCC	8%
C=C1C(=O)[C@@]23CC[C@H]4[C@@](C)(CCC[C@@]4(C)C(=O)OC)[C@@H]2CC[C@]1(O)C3	54%
CCCSc1ncnc2nc(C)[nH]c12	0%
O=C1C=CC(=O)N1CCCCCCN1C(=O)C=CC1=O	16%
CCOC(=O)c1[nH]c2c([N+](=O)[O-])cccc2c1[N+](=O)[O-]	4%
CSC(=S)/C(=C/Nc1ncccn1)c1ccccc1	1%
N#CNc1nc(N)c(-c2ccc(Cl)cc2)c(C(=O)Nc2ccc(Cl)c(Cl)c2)n1	-4%
COc1ccc2c(c1)c(=O)c1c(NCCN(C)C)ccc3nnn2c31	-13%
CCC[CH2][Sn]([S][Sn]([CH2]CCC)([c]1ccccc1)[c]1ccccc1)([c]1ccccc1)[c]1ccccc1	97% (active)
CCC1=CCC2C(=O)c3cc4ccccc4cc3C(=O)C2C1 (stereo not drawn)	2%
Cc1ccccc1NC(=O)C1C(=O)N(c2ccccc2C)C(=O)/C1=N/O (stereo not drawn)	-6%
CCCCc1[nH]ccc2c(C)c3nc4ccccc4c3cc12	2%
O=C(O)C(Br)C(Br)C(=O)Nc1ccc(Cl)c(Cl)c1 (stereo not drawn)	25%
Cc1cc(C)c2c(c1)sc1nncn12	46%
CC(=O)C(C=O)C(C)=O.CC(=O)CC(C)=O.CC(=O)CC(C)=O.[Ru]	0%
COc1ccc(NC(=O)CCC(=O)C(C)C(=O)c2ccccc2)cc1 (stereo not drawn)	-1%
CCCCCCCCCCCCCC(=O)CC(=O)c1c(O)cccc1O	10%
Cc1ccc(NC(=S)SCc2ccco2)cc1Cl	-3%
Cc1nc(N)nn1C	-4%

Structure (SMILES)	growth inhibition
Cc1cccc(O)c(=O)c1	8%
O=C1C=CC(=O)N1c1ccc(-c2nc3ccccc3o2)cc1	81% (active)
NC1=NC(c2ccccc2)CC(c2cc(Cl)cc(Br)c2O)=N1 (stereo not drawn)	0%
CCCCCCCCCCCc1ccn[nH]1	-18%
CC(=O)Oc1c(-c2ccccc2)cc([N+](=O)[O-])cc1[N+](=O)[O-]	17%
COc1cccc2c1C1c3ccccc3Sc3cccc(c31)O2 (stereo not drawn)	1%
O=C1CC(O)C=C1Nc1ccc(Cl)cc1 (stereo not drawn)	-8%
C=CCNC(=S)N/N=C(/c1ccccn1)C(C)C	-4%
CCCCCCCCCCCCCCCC[N+](C)(C)c1ccccc1	98% (active)
O=C(NC(OCc1ccccc1)(C(F)(F)F)C(F)(F)F)OCc1ccccc1	11%
Cc1cc2oc3c(ccc(=O)n3C)c(=O)c2c(C)c1Cl	20%
COc1cc2c(cc1OC)C(=O)C(C)(c1ccccc1)NC2 (stereo not drawn)	10%
CCC(C)NCCNc1cc(OC)cc2cccnc12 (stereo not drawn)	16%
CN(C)CCCN=c1c2ccccc2n(O)c2ccccc12	22%
N#CCc1ccccc1-c1cccc2ccccc12	3%
CN=C1NS(=O)(=O)c2ccccc21	0%
COc1cc(CSc2ccc(O)cc2)cc(OC)c1OC	-18%
CN(C)CCCNc1c2ccccc2nc2cccc([N+](=O)[O-])c12	95% (active)
CCCCCCCCCCCCCCCc1ncc(C)[nH]1	28%
